Source: the supplement of paper PMC10121225

Tested on: hN + hpA co-culture (H1 iNGN2 human neurons + human primary astrocytes)
Assay: presynaptic density (SYNAPSIN1 puncta per MAP2 neurite area), Z-score vs DMSO controls; higher = more presynaptic puncta (synapse-promoting)
Details: 3 µM; 72 h
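Also: immunostained co-cultures imaged by high-content microscopy, Z-score per plate against mean and SD of 0.1% DMSO wells, compounds added on differentiation day 18, analysed day 21.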

Structure (SMILES) | presynaptic density (Z-score)
CC(=O)Nc1nc2c(Oc3cc(-c4ccc(C(F)(F)F)cc4)ncn3)cccc2s1 | 0.208
CN1CCN(c2nc(C3=C(c4c[nH]c5ccccc45)C(=O)NC3=O)c3ccccc3n2)CC1 [AEB071 (Sotrastaurin)] | -0.719
CC1=C(C(=O)Nc2cc3cn[nH]c3cc2F)C(c2ccc(C(F)(F)F)cc2)CC(=O)N1 (stereo not drawn) | 1.88
COc1cc(N2CCC(N(C)C)CC2)ccc1Nc1ncc(Cl)c(Nc2ccccc2P(C)(C)=O)n1 | 0.449
CC(C)(C)c1cc(NC(=O)Nc2ccc(-c3cn4c(n3)sc3cc(OCCN5CCOCC5)ccc34)cc2)no1 [AC220 (Quizartinib] | 0.214
O=C(Nc1ccc(S(=O)(=O)Nc2ccccc2Cl)c(Cl)c1)c1ccccn1 | -0.71
O=C1NC(=O)C(c2ccccc2[N+](=O)[O-])=C1Nc1ccc(O)c(Cl)c1 | -0.662
CN(C)CCc1c[nH]c2ccc(Cn3cncn3)cc12 | -0.227
C[C@@H](O[C@H]1OCCN(Cc2n[nH]c(=O)[nH]2)[C@H]1c1ccc(F)cc1)c1cc(C(F)(F)F)cc(C(F)(F)F)c1 [Aprepitant] | 0.895
CN(C)Cc1ccc(-c2nc3cccc4c3n2CCNC4=O)cc1 | -0.178
O=c1cc(-c2ccc(O)cc2)oc2cc(O)cc(O)c12 [Apigenin] | 0.0449
CC(=O)OCC(=O)NCCCOc1cccc(CN2CCCCC2)c1 | -0.62
OCCn1cc(-c2cnc3nnn(Cc4ccc5ncccc5c4)c3n2)cn1 | -0.173
COc1nc(C)cnc1NS(=O)(=O)c1cccnc1-c1ccc(-c2nnco2)cc1 [Zibotentan (ZD4054)] | -1.1
CC(C)C[C@H](NC(=O)[C@@H](NC(=O)c1cccc(-c2ccccc2)n1)[C@@H](C)O)B(O)O | -3.12
O=C(c1ccc(F)cc1)N1CCCC(c2nc(-c3ccc(F)cc3)no2)C1 (stereo not drawn) | -0.851
CCc1cccc2c3c([nH]c12)C(CC)(CC(=O)O)OCC3 (stereo not drawn) [Etodolac] | -1.87
COc1cc(CCc2cc(NC(=O)c3ccc(N4CC(C)NC(C)C4)cc3)n[nH]2)cc(OC)c1 (stereo not drawn) | -0.132
COc1ccccc1S(=O)(=O)Nc1ccc2c(c1)CN(C)C(=O)N2 | 0.796

Structure (SMILES) | presynaptic density (Z-score)
CS(=O)(=O)c1ccc(-c2cnc(N)c(C(=O)Nc3ccccc3)n2)cc1 | -0.463
CC(C)OC(=O)C1=CN(C(=O)c2ccc(F)c(F)c2)CC(C)(C)c2c1[nH]c1ccccc21 | -0.269
CC(C)(C)Cn1c(N)nc2ccc(-c3[nH]c(C(C)(C)C)nc3-c3ccc(F)cc3)nc21 | 0.191
Cc1ccc([C@@H]2O[C@H](CO)[C@@H](O)[C@H](O)[C@H]2O)cc1Cc1ccc(-c2ccc(F)cc2)s1 [Canagliflozin] | -0.473
Cn1cnc2c(F)c(Nc3ccc(Br)cc3Cl)c(C(=O)NOCCO)cc21 | 0.953
C[C@]1(O)C[C@@H](c2nc(-c3ccc4ccc(-c5ccccc5)nc4c3)c3c(N)nccn32)C1 [OSI-906 (Linsitinib)] | 0.349
CC(C)(Cc1ccc2ccccc2c1)NC[C@@H](O)COc1cccc(Cl)c1C#N | -2.26
Cc1c(C(=O)NN2CCCCC2)nn(-c2ccc(Cl)cc2Cl)c1-c1ccc(Cl)cc1 [Rimonabant] | -0.594
Cc1cnc(NC(=O)Nc2cc(Br)c(C)cc2OC[C@@H]2CNCCO2)cn1 | -0.602
O=C(O)c1ccc(Nc2ncc3c(n2)-c2ccc(Cl)cc2C(c2c(F)cccc2F)=NC3)cc1 | -0.286
CCN(c1cc(-c2ccc(CN3CCOCC3)cc2)cc(C(=O)NCc2c(C)cc(C)[nH]c2=O)c1C)C1CCOCC1 | -0.342
O=S(=O)(c1ccccc1)c1cnc2c(N3CCNCC3)cccc2c1 | -0.943
Nc1cccc2c1C(=O)N(C1CCC(=O)NC1=O)C2=O (stereo not drawn) [Pomalidomide] | 0.469
CCOC(=O)C1=C(C)NC(C)=C(C(=O)OC)C1c1cccc(Cl)c1Cl (stereo not drawn) [Felodipine] | -1.18
COc1ccc2cc([C@H](C)C(=O)O)ccc2c1 [Naproxen] | -1.04
CN[C@H]1CC[C@@H](c2ccc(Cl)c(Cl)c2)c2ccccc21 | 1.13
CCN(CC)C(=O)/C(C#N)=C/c1cc(O)c(O)c([N+](=O)[O-])c1 [Entacapone] | 0.44
C#Cc1cccc(Nc2ncnc3cc4c(cc23)OCCOCCOCCO4)c1 [Icotinib] | -0.0135
CC[C@@H]1C(=O)N(C)c2cnc(Nc3ccc(C(=O)NC4CCN(C)CC4)cc3OC)nc2N1C1CCCC1 | -2.32
